Source: PubChem BioAssay (National Center for Advancing Translational Sciences (NCATS))
AmpC inh no detg: blocks E. coli AmpC beta-lactamase in detergent-free assay. P00811. AmpC nitrocefin hydrolysis, absorbance 480 nm, 0.0001% Triton. Potency, µM (doses to about 57.1 µM), actives largely listed as inhibitors. 330,000 compounds, 0.52% hits. AID 485341; further: nearly all actives have a fitted effect of over 20% in size
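AmpC (5.3 nM in the dispensed reagent) in 20 mM phosphate pH 7.0 with 0.01% (detergent screen) or 0.0001% Triton X-100 was preincubated with compounds for 15 min at room temperature. Nitrocefin was then added from an 800 uM solution, and hydrolysis was followed at 480 nm.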
FBPA Giardia inh: blocks Giardia fructose-bisphosphate aldolase activity | Potency, µM (series often up to 59.6 µM), usual class: inhibitors | AID 2451 | purified Giardia FBPA | 290,000 compounds, 0.71% hits; further: nearly all actives have a fitted effect of over 55% in size
Target sequence (A8B2U2 whole entry, looked up): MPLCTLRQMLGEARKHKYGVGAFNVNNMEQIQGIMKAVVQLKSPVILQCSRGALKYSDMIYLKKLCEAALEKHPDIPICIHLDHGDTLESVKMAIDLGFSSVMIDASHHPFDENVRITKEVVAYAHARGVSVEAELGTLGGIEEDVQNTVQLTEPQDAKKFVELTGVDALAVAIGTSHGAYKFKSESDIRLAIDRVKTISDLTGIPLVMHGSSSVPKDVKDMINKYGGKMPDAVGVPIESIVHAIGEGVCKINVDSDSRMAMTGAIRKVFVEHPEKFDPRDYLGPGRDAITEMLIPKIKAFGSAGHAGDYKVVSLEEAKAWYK
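Giardia FBPA (40 nM reagent) was preincubated 10 min at RT with compound (up to 57.5 uM final), then substrate plus GAPDH/TPI/NAD/arsenate coupling system with diaphorase/resazurin was added; resorufin fluorescence (525/598 nm) was read after 20 min.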
AmpC detergent: inhibitors of E. coli AmpC beta-lactamase with detergent; AmpC hydrolysis of nitrocefin, absorbance 480 nm, 0.01% Triton; Potency, µM (top dose mostly 114 µM), actives largely listed as inhibitors; P00811; AID 485294; 370,000 compounds, 0.041% hits; further: nearly all actives have a fitted effect of over 25% in size
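20 mM phosphate pH 7.0 + 0.01% (detergent screen) or 0.0001% Triton X-100; 5.3 nM AmpC reagent; cpd preinc 15 min RT; nitrocefin (800 uM stock) to start; A480 q20 s × 4 min; Activity was normalised to no-enzyme and no-compound control wells.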
SARS PLpro yeast: inhibitors of SARS-CoV papain-like protease in yeast; S. cerevisiae expressing SARS-CoV PLpro, growth rescue; Potency, µM (top dose mostly 32.9 µM), hits mostly activators; 330,000 compounds, 0.19% hits; AID 485353; calls by dose curve; further: nearly all actives have a fitted effect of over 55% in size
Of the large screens only hits and unclear results are named; the others gave an inactive call. In the library only some 1.1% were active in any assay of this set; here they are far more common. Unless noted, the call rests on the fitted dose curve; in most records, active means well fitted curve in the direction sought with a large enough effect; inconclusive means small, poorly fitted or top-dose-only effect, or another doubt; inactive means no such curve, though single readings can be large; an effect the other way counts as inactive or inconclusive.

CN1CCN(S(=O)(=O)c2ccc3ccccc3c2)CC1	none
CC(=O)N[C@H]1CSSC[C@@H](C(=O)N2CCC[C@H]2C(=O)N2CCC[C@H]2C(=O)N[C@@H](CCCCN)C(=O)N[C@@H](CC(=O)O)C(N)=O)NC(=O)CNC(=O)[C@H](Cc2c[nH]c3ccccc23)NC(=O)[C@H](CCCNC(=N)N)NC(=O)[C@@H](Cc2ccc3ccccc3c2)NC(=O)[C@H](Cc2cnc[nH]2)NC(=O)[C@H](CCC(=O)O)NC1=O	none (no result: AmpC inh no detg, AmpC detergent, SARS PLpro yeast)
Cc1sc(N/N=C/C=C/c2ccccc2)nc1-c1ccccc1	SARS PLpro yeast 12.6µM
CC(C)CC1=C/C(=C/c2ccc(-c3ccccc3)o2)C(=O)O1	AmpC inh no detg 31.6µM, AmpC detergent inconclusive
CCNc1ccccc1CP(=O)(c1ccccc1)c1ccccc1O (configuration not stated)	FBPA Giardia inh 1.78µM
CCOc1ccccc1-c1nnc2n1N=C(c1c(OC)cccc1OC)CS2	none (no result: AmpC inh no detg, AmpC detergent, SARS PLpro yeast)
COc1ccc2nc3c(cc2c1)Cn1c-3nc2ccccc2c1=O	none (no result: AmpC inh no detg, AmpC detergent, SARS PLpro yeast)
N#C/C(=C\c1c(Cl)cccc1Cl)c1nc2ccccc2[nH]1	AmpC inh no detg 11.2µM
CSc1ncc(C(=O)Nc2ccc(C)c(Cl)c2)c(-c2ccccc2)n1	none (no result: AmpC inh no detg, FBPA Giardia inh, SARS PLpro yeast)
CC(=O)OCC(NC(=O)C1CCCN1C(=O)OC(C)(C)C)C1OC(n2ccc(=O)[nH]c2=O)C(OC(C)=O)C1OC(C)=O (configuration not stated)	none (no result: AmpC inh no detg, AmpC detergent, SARS PLpro yeast)
O=C(C1=C[C@@H]2[C@H]3C(=O)N(c4cccc(Cl)c4)C(=O)[C@H]3[C@@H](C(=O)c3ccc(Cl)cc3)N2C=C1)c1ccccc1	AmpC inh no detg 12.6µM
N#C/C(=C\c1ccc(O)c(O)c1)C(N)=S	FBPA Giardia inh 14.1µM (no result: AmpC inh no detg, AmpC detergent, SARS PLpro yeast)
Cc1ccc(NC(=O)CSc2nn(-c3ccccc3)c(=S)s2)cc1S(=O)(=O)N(C)C	AmpC inh no detg 28µM
CCN1CCN(C(=S)c2ccc(Br)cc2)CC1	SARS PLpro yeast inconclusive (no result: FBPA Giardia inh)
Cn1cc(C(=O)Nc2ccc(Cl)cc2)c(C(F)(F)F)n1	none
O=C1C2=C(S[C@@H]3O[C@H](CO)[C@@H](O)[C@H](O)[C@H]3O2)C(=O)c2ccccc21	none (no result: AmpC inh no detg, AmpC detergent, SARS PLpro yeast)
O=[N+]([O-])c1ccc(N/N=C/c2ccc(O)c(O)c2O)c(S(=O)(=O)N2CCOCC2)c1	FBPA Giardia inh 10µM
C=CC[C@](C)(O)c1ccccc1	none (no result: AmpC inh no detg, AmpC detergent, SARS PLpro yeast)
CS(=O)(=O)N(CC(=O)Nc1ccc2c(c1)OCO2)Cc1ccccc1	AmpC inh no detg inconclusive
CC1=CC(=Nc2c(C)n(C)n(-c3ccccc3)c2=O)C=CC1=O	FBPA Giardia inh 3.54µM
Nc1ccc(N2CCCCCC2)cc1	FBPA Giardia inh 11.2µM
COc1cccc(OC)c1C1=Nn2c(nnc2-c2ccccc2C)SC1	none (no result: AmpC inh no detg, AmpC detergent, SARS PLpro yeast)
Cc1ccc(C2=NOC(=O)/C2=C\C=C\c2ccccc2)cc1	AmpC inh no detg 32µM
C/C=C1\COC(C(=O)NC)(C(F)(F)F)C=C1C=C1CCCCC1 (configuration not stated)	none (no result: AmpC inh no detg, AmpC detergent, SARS PLpro yeast)
COc1ccc(-c2csc(NC3OC(=O)c4c3ccc(OC)c4OC)n2)cc1OC (configuration not stated)	none
